Source: ChEMBL document CHEMBL4296182, “CO-ADD screening of NIH NCI Diversity Set V”
For part of these data: Results with a measured potency or affinity are listed apart.

What was measured:
Staphylococcus aureus = assay: Antibacterial activity against Staphylococcus aureus MRSA ATCC 43300 (CO-ADD:GP_020); MIC in CAMBH media using NBS plates, by Resazurin F(560/590); format: functional; settings: Concentration 20 uM, ASSAY_TEST Inhibition of Bacterial Growth, detection method Resazurin, Fluorescence (ex560/em590), MEDIA CAMHB, plate type 384well, CORNING #3640, time 18 hr
Acinetobacter baumannii = assay: Antibacterial activity against Acinetobacter baumannii ATCC 19606 (CO-ADD:GN_034); MIC in CAMBH media using NBS plates, by Resazurin F(560/590); format: functional; settings: Concentration 20 uM, ASSAY_TEST Inhibition of Bacterial Growth, detection method Resazurin, Fluorescence (ex560/em590), MEDIA CAMHB, plate type 384well, CORNING #3640, time 18 hr
Escherichia coli = assay: Antibacterial activity against Escherichia coli ATCC 25922 (CO-ADD:GN_001); MIC in CAMBH media using NBS plates, by Resazurin F(560/590); format: functional; settings: Concentration 20 uM, ASSAY_TEST Inhibition of Bacterial Growth, detection method Resazurin, Fluorescence (ex560/em590), MEDIA CAMHB, plate type 384well, CORNING #3640, time 18 hr
Klebsiella pneumoniae = settings: Concentration 20 uM; ASSAY_TEST Inhibition of Bacterial Growth; detection method Absorption (OD600); MEDIA CAMHB; plate type 384well; NBS; CORNING #3640; time 18 hr
Candida albicans = settings: 20 µM
Cryptococcus neoformans = settings: Concentration 20 uM; ASSAY_TEST Inhibition of Fungal Growth; detection method Resazurin; Absorption (OD600-OD570); plate type 384well; NBS; CORNING #3640

Row | Compound | Inhibition (Staphylococcus aureus) [%] | Inhibition (Acinetobacter baumannii) [%] | Inhibition (Escherichia coli) [%] | Inhibition (Klebsiella pneumoniae) [%] | Inhibition (Candida albicans) [%] | Inhibition (Cryptococcus neoformans) [%]
1 | COC(=O)c1ccccc1NCCO | -8.89 | 2.46 | 10.44 | 7.33 | -0.42 | -9.6
2 | NC(=S)NC(=O)c1ccccc1 | 15.19 | -5.77 | 13.89 | 14.46 | 2.89 | -5.13
3 | OCC1(CO)CC2(C1)CC(CO)(CO)C2 | 5.83 | -10.2 | 9.77 | 7.41 | -2 | 1.54
4 | COC1C(=O)CCC2(CO2)C1(O)C1(C)OC1CC=C(C)C (stereo unspecified) | -15.99 | -18.89 | 14.59 | 5.17 | 9.99 | -9.09
5 | CN(C)S(=O)(=O)N1C(=O)c2ccccc2C1=O | 5.4 | 12.12 | -0.21 | 11.91 | 5.89 | -1.33
6 | C=CCN1CCN(c2ccncc2S(=O)(=O)N2CCN(C)CC2)CC1 | 11.93 | 5.76 | 5.47 | 7.93 | -0.33 | -11.5
7 | CC(=O)NCCCOc1ccc([N+](=O)[O-])cc1Cl | 3.67 | -1.89 | 11.85 | 3.56 | 0.9 | -4.3
8 | CC(C)(C)N=C(S)NC(C)(C)C | 10.55 | -9.16 | 4.33 | 8.8 | 1 | -0.12
9 | CN1CCc2ccccc2C1Cc1ccccc1NC(=O)c1sc2ccccc2c1Cl (stereo unspecified) | 1.84 | -6.84 | 0.33 | 11.11 | 2.39 | -3.5
10 | O=Cc1c[nH]c2ncccc12 | 3.78 | -8.67 | 4.47 | 13.98 | 4.83 | -7.37
11 | Nc1nc(N)c(/N=N/c2ccc(C(=O)O)cc2)c(N)n1 | 20.24 | -14.9 | 9.92 | 6.15 | 7.35 | -10.91
12 | O=C(O)c1cc(O)ccc1/N=N/c1ccccc1 | 3.85 | -9.66 | 1.52 | 5.36 | 10.2 | -9.07
13 | COc1ccc(CC(=O)c2ccc(O)cc2O)cc1 [ONONETIN] | 1.4 | 4.43 | 2.27 | 20.95 | 17.6 | -13.72
14 | COC(=O)c1ccc(C(=O)OC)c(O)n1 | 3.27 | 9.07 | 2.76 | 7.35 | 0.7 | -5.98
15 | O=C(C=C=Nc1ccccc1)C(=O)N=C=Cc1ccccc1 | 7.34 | 5.35 | 5.03 | 25.39 | 6.53 | 5.95
16 | Oc1cccc2cnccc12 | -5.81 | 3.26 | 3.71 | 12.61 | 1 | 3.35
17 | CS(=O)(=O)Oc1ccc(Br)c2cccnc12 | 10.68 | 10.16 | 3.51 | 19.67 | 4.07 | -11.45
18 | Cc1cc(O)c2c(C)ccc(C)c2n1 | 0.21 | 1.08 | 3.82 | 5.25 | 0.13 | -9.44
19 | CC(OC(=O)Nc1cccc(Cl)c1)C(=O)O (stereo unspecified) | 8.5 | 9.43 | 16.3 | 7.75 | -1.51 | -11.24
20 | O=C(NC1(N2CCOCC2)CC1)c1ccc(Cl)cc1 | 6.77 | -6.57 | -5.43 | 3.34 | 2.83 | -0.42
21 | N#CC1C(=O)NC(=O)C(C#N)C12CCCC(C(F)(F)F)C2 (stereo unspecified) | 7.59 | 8.61 | -6.62 | 4.19 | 1.89 | -0.69
22 | CC(=O)c1cc(O)c2ccccc2c1O | 4.01 | -14.11 | 0.42 | 7.57 | 24.1 | 6.09
23 | Cn1c(=O)c2c(nc(OCCc3ccccc3)n2C)n(C)c1=O | 6.63 | -9.02 | 8.83 | 12.12 | 3.96 | -6.56
24 | O=c1nc2onnc2c(/C=N\O)[nH]1 | 11.4 | -9.04 | 10.25 | 15.41 | -0.67 | -3.06
25 | O=C(O)c1cncc(Br)c1 | 13.85 | -13.95 | 3.81 | 4.04 | 6.23 | -7.23
26 | CC1(C)C2CCC(CN=C(N)CSS(=O)(=O)O)C1C2 (stereo unspecified) | 18.41 | 14.08 | 1.93 | 19.04 | -2.77 | -13.54
